Measured values taken from the supplement of paper PMC6555819.

Assays:
Assay in all cases: PBM binding z-score (relative to random genomic background probes); higher = stronger binding; sequences stand for … in GC…GCGATTGACAGCGTAGAATGAAGG
[1] = system: FXR:RXRa (NR concentration 270 nM, RXRa partner concentration 90 nM)
How it was run: (§1)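 Ligand-free nuclear receptor dimers were bound for 1 h to custom Agilent 4×180K protein-binding microarrays. Detection used antibodies against each partner (one per run). Binding z-scores rest on regression-normalized fluorescence, with random background probes as the reference.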

[2] = system: LXRa:RXRa (NR concentration 270 nM, RXRa partner concentration 90 nM)
How it was run: as §1

[3] = system: LXRa homodimer (NR concentration 270 nM)
How it was run: as §1

[4] = system: LXRb:RXRa (NR concentration 270 nM, RXRa partner concentration 90 nM)
How it was run: as §1

[5] = system: LXRb homodimer (NR concentration 270 nM)
How it was run: as §1

[6] = system: PPARa:RXRa (NR concentration 270 nM, RXRa partner concentration 90 nM)
How it was run: as §1

[7] = system: PPARg:RXRa (NR concentration 180 nM, RXRa partner concentration 90 nM)
How it was run: as §1

[8] = system: PPARg:RXRa 270nM:90nM, anti-RXR (NR concentration 270 nM, RXRa partner concentration 90 nM)
How it was run: as §1

[9] = system: PPARg:RXRa 30nM:10nM, anti-RXR (NR concentration 30 nM, RXRa partner concentration 10 nM)
How it was run: as §1

[10] = system: PPARg:RXRa 90nM:30nM, anti-RXR (NR concentration 90 nM, RXRa partner concentration 30 nM)
How it was run: as §1

[11] = system: PPARg:RXRa DBDmut IVT, anti-RXR (DBD mutation: RXRa K156A/R161A, NR concentration 270 nM, RXRa partner concentration 90 nM)
How it was run: as §1

[12] = system: PPARg:RXRa IVT, anti-PPARg (NR concentration 270 nM, RXRa partner concentration 90 nM)
How it was run: as §1

[13] = system: PPARg DBDmut:RXRa IVT, anti-PPARg (DBD mutation: PPARg1 K132A/R137A, NR concentration 270 nM, RXRa partner concentration 90 nM)
How it was run: as §1

[14] = system: PPARg DBDmut IVT, anti-PPARg (DBD mutation: PPARg1 K132A/R137A, NR concentration 270 nM)
How it was run: as §1

[15] = system: PPARg homodimer (NR concentration 180 nM)
How it was run: as §1

[16] = system: PXR:RXRa (NR concentration 270 nM, RXRa partner concentration 90 nM)
How it was run: as §1

[17] = system: PXR homodimer (NR concentration 270 nM)
How it was run: as §1

[18] = system: RARa:RXR (NR concentration 270 nM, RXRa partner concentration 90 nM)
How it was run: as §1

[19] = system: RARa homodimer (NR concentration 270 nM)
How it was run: as §1

[20] = system: RARb:RXRa (NR concentration 270 nM, RXRa partner concentration 90 nM)
How it was run: as §1

Sequence	PBM binding z-score [1]	PBM binding z-score [2]	PBM binding z-score [3]	PBM binding z-score [4]	PBM binding z-score [5]	PBM binding z-score [6]	PBM binding z-score [7]	PBM binding z-score [8]	PBM binding z-score [9]	PBM binding z-score [10]	PBM binding z-score [11]	PBM binding z-score [12]	PBM binding z-score [13]	PBM binding z-score [14]	PBM binding z-score [15]	PBM binding z-score [16]	PBM binding z-score [17]	PBM binding z-score [18]	PBM binding z-score [19]	PBM binding z-score [20]
ACTAGCAGGCCAAGGGTCACTAAAGATTAGTCCG	2.25	3.51	-0.00755	2.66	-0.174	4.34	8.06	7.21	6.64	7.61	1.3	3.86	0.0188	-0.44	2	3	-0.139	3.97	0.15	3.42
GCTCGGAGGACAAGGACAGAGCTTTGTCCGTAGA	-0.454	-0.825	-0.708	-0.936	-1.44	-0.604	-0.644	-0.934	-1.21	-1.04	-0.897	-0.505	-1.52	-0.297	-0.588	-0.527	-0.912	-0.421	-1.45	0.929
ATCGAAAGGTCGAAGGCGAGTATACCCACCCGAA	4.01	3.3	0.25	2.4	0.608	3.71	2.33	2.5	0.887	1.49	-0.0271	1.19	0.286	0.268	1.03	2.14	-0.132	2.87	0.519	3.57
GGAACGAGGGCAATTTGATAGCAGAGTTTGATGG	0.502	0.242	-0.405	0.427	-0.315	1	1.04	0.751	0.15	0.401	3.43	2.2	-0.942	-0.307	0.234	0.484	0.475	0.401	-0.342	1.64
CCGACTGGGGCATAAAGGTTACCATACCATCCGG	0.385	0.747	-0.0869	0.923	-0.959	2.47	3.04	3.77	2.08	3.81	1.89	3.25	-0.548	-1.23	1.42	1.3	-0.303	1.83	0.301	1.89
ATCGAAATGTCGAGGTGAGTATAGAGAAAGGGAA	0.0498	-0.124	-0.716	-0.253	-0.363	0.204	0.315	0.0336	0.162	0.363	-0.755	0.414	0.309	0.489	-0.704	-0.204	-0.513	0.129	-0.696	0.538
ACATGTAGGTTAGCTGGGGTCATTCAGACTAGGC	5.12	5.55	2.93	4.9	1.56	4.85	4.21	4.58	1.87	3.39	5.83	4.97	2.39	2.35	6.39	6.77	5.5	6.23	2.18	3.1
CCGACTGGGGCAACGTTACCATAACGCACAGCCA	-0.667	-0.521	-0.397	-0.465	-1.01	0.0876	1.64	0.667	-0.502	-0.136	4.02	3.62	-0.725	-0.25	-0.224	-0.885	-0.271	-0.695	-0.177	0.224
TCTGCTAGGTCAAGGATGGTCAGCTAATCTGCTA	2.86	2.82	-0.0468	1.48	-0.198	3.12	2.01	3.21	2.02	2.71	4.19	4.08	-0.492	0.24	0.578	1.23	-0.697	2.26	-0.712	3.97
TAGCCTAGGTCATTCAGGGGCCAATATAGAAAGC	4.5	4.59	1.12	3.78	1.21	3.97	2.41	2.82	0.793	1.51	1.85	2.85	0.373	1.2	2.49	3.08	0.116	4.05	0.318	3.93
CGTCCAAGGTCAAAGATCAGTGAAGAGATGACGG	6.99	5.44	0.528	4.2	1.25	5.75	6.08	6.43	3.08	5.64	3.3	3.88	0.698	-0.108	2.98	4.59	1.01	5.63	1.03	5.16
GCAGACAGGTGAAACGCAGGTAACGCAGGGTGGC	-0.151	-0.229	-0.631	-0.357	-1.09	0.749	0.665	-0.038	-0.74	-0.0828	0.691	0.737	-0.603	-0.805	-0.678	-0.552	-0.857	0.395	-0.862	0.76
ACAGACAGGAGAGTGAAGGTAACTCAGCTGGACG	0.399	-0.127	-0.128	0.0952	0.885	0.0627	0.928	0.616	0.213	0.343	-0.0669	0.0769	0.725	0.294	0.433	0.0985	0.114	0.228	0.297	0.198
GTACCCAGGTGAATAGGTCGTTGATGAGTAGGCG	0.381	0.343	-0.131	0.285	-0.0749	1.59	1.34	1.25	0.309	0.972	1.26	2.42	-0.166	-0.407	0.786	0.279	0.138	1.08	0.238	0.908
GCTAGTTGGACAGTAAAAGGTCACACACCGGTCG	2.82	4.25	4.25	4.22	0.188	4.4	2.61	3.78	1.89	3.36	0.431	2.16	-0.417	-0.407	3.24	4.68	1.09	5.53	1.25	3.95
TCATATAAGTAAACAGGTGAAAGTCCGTAAGTTA	1.27	1.25	0.422	1.2	0.0139	1.55	1.32	2.57	4.41	3.57	3.11	1.31	0.554	1.07	1.13	1.09	0.507	1.19	1.75	0.383
TCTTGTAAATCAAAGGTTAAGAAAGCCGAAGCCT	1.34	2.53	0.811	1.94	0.621	3.08	3.23	5.39	4.93	5.88	1.48	1.25	0.212	0.506	1.05	1.42	-0.311	2.32	0.632	1.87
GGCACGAGGGCATTCGAGTTGATAGCATGGCGAT	1.22	1.79	-0.515	0.139	-1.26	0.942	0.663	0.216	-0.477	-0.229	1.63	0.977	-1.13	-1.45	-0.356	3.77	1.72	0.606	-0.627	1.95
TCTATTAGTTTATTAGGGCAACCGAAACAGCGGA	1.14	0.997	1.69	1.25	2.21	2.4	1.56	3.07	3.87	3.33	4.65	4.46	2.16	2.42	1.44	1.07	1.21	0.944	1.74	1.57
GGAACGAGGGCAAAGTTGATATCATCTGTCGACG	1.25	0.812	-0.316	0.894	-0.47	3.94	6.68	6.84	6.13	7.1	3.87	4.19	0.622	0.251	0.45	1.18	0.208	1.62	0.254	2.32
GGAACGAGGGCGTTCGAGTTGATAGCATGGCGAT	-0.0904	-0.232	-0.938	-0.656	-0.964	-0.0431	0.127	-0.547	-0.579	-0.797	1.14	0.591	-1.48	-0.922	-0.718	1.88	0.811	0.317	-0.727	0.422
AGAACGAGGGCAATGAGTTGATAGTACGGGTGGC	0.224	0.29	-0.524	-0.18	-0.473	1.56	1.5	0.768	0.0705	0.415	3.34	2.4	-0.466	0.0133	0.221	2	6.24	0.19	-0.58	2.11
CCTACTGGGCCAAAGCTCATTGATTCCAATGCTC	-0.596	-0.522	-0.451	-0.576	-0.796	1.48	2.63	4.26	2.45	3.85	4.44	3.69	-0.419	-0.625	-0.0929	-0.568	-0.291	-0.318	-0.841	-0.251
GCAGACAGGTGAAACGTAGGTAACTCAGGGTGGC	-0.116	0.0027	-0.589	-0.409	-0.785	0.799	0.792	0.526	-0.444	-0.0243	1.69	0.679	-0.482	-0.518	-0.211	-0.374	-0.933	0.315	-0.166	0.76
TAGCCTAGGTCATGGGCGAGTATACCACGCGAAC	4.42	3.43	0.0703	2.28	-0.329	4.15	3.46	3.42	0.67	2.09	1.54	3.26	0.096	-0.639	0.74	1.53	-0.407	2.3	-0.782	3.91
ATCTCTAGGTAAGACTAAGTTCAGTGAAGAACGC	0.633	0.867	0.705	0.595	0.815	0.936	0.481	1.71	0.577	1.75	1.81	1.37	0.418	0.902	1.48	1.83	1.82	1.14	0.975	1.19
TCTTGTAGATCAAGCACGTTAAGAAAGCCTGAGT	0.465	0.232	-0.171	0.106	-0.495	0.484	-0.254	1.12	2.5	1.97	1.73	0.108	0.449	0.566	0.56	0.445	-0.148	0.501	-0.338	-0.035
CATACTGGGCCAAGGTCATTGATCAGTCAAAGCA	3.54	3.16	1.14	3.19	0.044	4.12	4.1	4.28	2.31	3.8	3.65	4.49	0.346	-0.286	2.02	3.78	2.15	4.01	0.356	3.35
CATACAGGGTCACCTAGGCCAGAGTAGGGACGGC	6.41	4.26	0.036	3.35	0.688	5.64	6.1	5.1	2.1	3.77	1.55	4.32	1.86	1.64	1.65	3.56	0.395	4.49	0.259	4.41
